This is an account of results in PubChem BioAssay (NCI).

About 83,000 compounds went through this panel and 20% of them were active in at least one assay; those are over-represented in the sample as a whole.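 Results are percent growth after 48 hours of single-concentration exposure. 100 means growth as in untreated cells, lower positive values show inhibition; negative values down to -100 show cell death.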 Unmarked numbers belong to inactive results. Activity calls are given as the source filed them. How the source made its calls: active means growth percent below 10; inactive means the rest.

What all share (assay): NCI-60 one-dose screen, 48 h (100 = growth as untreated, 0 = no growth, -100 = all killed)
Holding throughout (conditions): 10 µM unless noted

The test system of test [1] is SK-MEL-2 melanoma.
Test [2] concerns EKVX NSCLC.
Test [3] has as its system SN12C renal.
The subject of test [4] is UO-31 renal.
Test [5] deals with TK-10 renal.
Test [6] relates to ACHN renal.
For test [7], the system named is CAKI-1 renal.
In test [8] the test system is A498 renal.
Test [9] has as its system CCRF-CEM leukemia.
In test [10] the test system is MOLT-4 leukemia.
The test system of test [11] is SR leukemia.
The test system of test [12] is RPMI-8226 leukemia.
Test [13] has as its system OVCAR-8 ovarian.
The test system of test [14] is OVCAR-5 ovarian.
The test system of test [15] is OVCAR-4 ovarian.
Test [16] relates to SK-OV-3 ovarian.
Test [17] has as its system IGROV1 ovarian.
Test [18] deals with OVCAR-3 ovarian.
The subject of test [19] is HS 578T breast.
In test [20] the test system is NCI/ADR-RES ovarian.

As to `CCCCCCNC(=O)c1cc(NCc2cc(O)ccc2O)ccc1O`, the growth is 95.5% in [1]; 66.6% in [2]; 56.3% in test [3]; 34.4% in test [4]; 68.6% in test [5]; 57.1% in [6]. The growth is 56.3% in test [7]; 99% in test [8]; 5.38% (active) in test [9]; 12.5% in [10]; 7.38% (active) in test [11]; -12.3% (active) in [12]. In addition, the growth in [13] is 30.9%; in [14], 77.5%; in test [15] it was 66.5%; in [16], 74.5%; in test [17], 70.7%; in test [18], 27.4%. Besides, the growth is 70.5% in [19] and 59.2% in test [20].
Consider `COC(=O)Nc1nc2ccc(C(=O)C3CC3)cc2[nH]1`, for which the growth in test [1] was 27.9%; in test [2], 32.7%; in [3] it was 19.7%; in test [4] it was 6.33% (active); in test [5] it was 35.5%; in test [6], 37.1%. Further, the growth is 27.1% in [7]; 6.47% (active) in test [8]; -22.3% (active) in test [9]; -16% (active) in [10]; -21.7% (active) in test [11]; -19.7% (active) in test [12]. Besides, the growth is 8.29% (active) in [13]; 48.9% in test [14]; 44.7% in test [15]; 22.7% in test [16]; -59.4% (active) in test [17]; -61.7% (active) in test [18]. Besides, the values for the growth in test [19] and in test [20] were -17.7% (active) and 9.11% (active), respectively.
As to `COc1cc(C2C=C(c3cccc(NC(C)=O)c3)Nc3ncnn32)cc(OC)c1OC` (stereo not given), the growth in test [1] is 64.9%; in [2], 37.2%; in test [3], 32.9%; in test [4], 59.6%; in test [5] it was 4.84% (active); in test [6], 52.8%. In addition, the growth in test [7] is -10.6% (active); in test [8], 1.13% (active); in test [9], 11.5%; in test [10], 9.75% (active); in [11] it was -5.94% (active); in test [12], 19%. Moreover, the growth in test [13] is 24.3%; in test [14] it was 34.8%; in [15], 59.8%; in [16] it was 35.5%; in test [17], 30.4%; in [18], -40.5% (active). The growth was 19% in test [19] and 76.1% in test [20].
As to `CCCCCCCCN(CCCCCCCC)C(=N)c1ccnc2ccccc12`, the growth in [1] was -44.2% (active); in test [2] it was -63.4% (active); in test [3], -57.8% (active); in test [4], -89.1% (active); in [5] it was -16.4% (active); in [6], -89.3% (active). Also, the growth in test [7] is -86.1% (active); in test [8], -95.7% (active); in test [9], -42.2% (active); in [10], -41.4% (active); in test [11], -56.6% (active); in test [12] it was -47.7% (active). Further, the growth in test [13] is -66.1% (active); in [14] it was -57.2% (active); in [15], -67.1% (active); in test [16], -27.8% (active); in test [17], -66.5% (active); in test [18], -93% (active). Besides, the figures for the growth in test [19] and in [20] were -32% (active) and -72.5% (active), respectively.
Take `NC(N)=N/N=C(/c1ccccc1)c1ccccc1F`: the growth in [1] is 70.5%; in [2], 60%; in test [3], 37.1%; in test [4], 44%; in test [5] it was 64.9%; in [6], 41%. In addition, the growth is 35.7% in test [7]; 44.9% in test [8]; -2.22% (active) in [9]; 22.4% in [10]; 3.14% (active) in test [11]; -36.8% (active) in test [12]. Also, the growth in test [13] was 45.5%; in test [14], 76.4%; in test [15], 36.7%; in test [16] it was 19.5%; in test [17], 20.7%; in test [18] it was -0.0856% (active). Moreover, the figures for the growth in [19] and in test [20] were 38.5% and 59.6%, respectively.
In the case of `C=C(C)C1CCC(=C)C2CCC3(C)OC12/C=C(/COC(C)=O)CCC3O` (stereo not given), the growth in test [1] is 85.4%; in [2], 96.1%; in test [3] it was 106%; in [4], 92.7%; in test [5], 121%; in test [6], 98.2%. In addition, the growth in test [7] is 6.18% (active); in test [8], 104%; in test [9], 130%; in test [10] it was 83.6%; in test [11], 74.6%; in [12], 235%. For the same molecule, the growth in test [13] was 103%; in test [14], 105%; in test [15], 127%; in test [16], 119%; in [17], 151%; in test [18] it was 124%. For the same molecule, the growth in [19] was 177%; in [20] it was 105%.
Turning to `Cc1cc(NS(=O)(=O)c2ccccc2)c(OS(=O)(=O)c2ccccc2)cc1C`, the growth in test [1] is 118%; in test [2] it was 104%; in [3], 94%; in test [4], 73.6%; in test [5], 119%; in test [6] it was 104%. Moreover, the growth in test [7] was 109%; in [8], 89.2%; in test [9], 97.5%; in test [10], 88.5%; in [11], 94.6%; in test [12], 84.1%. Besides, the growth in test [13] was 95.1%; in test [14], 114%; in test [15], 106%; in [16], 108%; in test [17], 122%; in [18] it was 110%. The results for the growth in test [19] and in [20] were 101% and 102%, respectively.
In the case of `C=CCO[C@H]1CO[C@H]2[C@@H]1OC[C@@H]2Oc1ccc(Nc2ccnc(Nc3ccc(O[C@H]4CO[C@H]5[C@@H]4OC[C@@H]5OCC=C)c(Cl)c3)n2)cc1Cl`, the growth in test [1] was 104%; in test [2], -71% (active); in test [3] it was -95.5% (active); in test [4], -91.3% (active); in [5] it was -54.4% (active); in test [6], 14.5%. In addition, the growth in [7] is -7.16% (active); in test [8] it was 95.6%; in [9], -9.75% (active); in test [10], -39.3% (active); in [11] it was -1.74% (active); in test [12], -32.7% (active). In addition, the growth is -4.18% (active) in [13]; -55.7% (active) in test [14]; -86.7% (active) in test [15]; 115% in test [16]; -94.1% (active) in test [17]; -85.5% (active) in [18]. Moreover, the growth in [19] is -38.6% (active); in [20], -63.6% (active).
